# Assay results taken from the supplement of paper PMC3334620.
# The full ranking holds about 33,000 sequences; the median of “E-score (-0.5 to 0.5)” is about -0.021, and the highest 2% start at about 0.32. The sample holds the highest values, similar sequences and a random draw of the others, so the mix is not that of the screen.
# Target: T1, Zap1 (UniProt P47043)
# T1 sequence: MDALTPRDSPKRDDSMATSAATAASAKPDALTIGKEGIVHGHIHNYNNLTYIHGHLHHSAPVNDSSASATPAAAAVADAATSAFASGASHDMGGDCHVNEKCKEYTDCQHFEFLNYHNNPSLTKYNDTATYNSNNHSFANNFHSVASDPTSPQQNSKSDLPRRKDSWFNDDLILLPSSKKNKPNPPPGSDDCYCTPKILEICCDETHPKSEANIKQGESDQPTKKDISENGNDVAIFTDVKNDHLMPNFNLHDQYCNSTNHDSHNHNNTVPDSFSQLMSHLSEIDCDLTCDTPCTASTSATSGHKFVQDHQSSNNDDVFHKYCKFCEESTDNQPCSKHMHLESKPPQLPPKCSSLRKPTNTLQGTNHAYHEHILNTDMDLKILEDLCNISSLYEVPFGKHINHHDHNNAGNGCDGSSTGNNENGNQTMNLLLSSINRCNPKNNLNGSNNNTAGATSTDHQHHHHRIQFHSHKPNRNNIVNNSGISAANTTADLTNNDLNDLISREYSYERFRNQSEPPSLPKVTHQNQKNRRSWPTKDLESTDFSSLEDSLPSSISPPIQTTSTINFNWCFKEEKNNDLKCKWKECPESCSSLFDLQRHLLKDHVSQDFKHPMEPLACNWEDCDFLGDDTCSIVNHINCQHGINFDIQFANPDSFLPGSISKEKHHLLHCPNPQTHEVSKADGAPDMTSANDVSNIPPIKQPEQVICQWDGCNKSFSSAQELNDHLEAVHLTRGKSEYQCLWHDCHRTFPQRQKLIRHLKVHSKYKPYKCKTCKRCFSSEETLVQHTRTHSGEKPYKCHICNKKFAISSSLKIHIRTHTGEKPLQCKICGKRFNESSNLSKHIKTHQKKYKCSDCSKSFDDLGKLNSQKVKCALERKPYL
# Test: PBM E-score (8-mer binding enrichment) (E-score (-0.5 to 0.5)); higher = stronger / more preferred TF binding
# Details: protein concentration: 200 nM; construct: GST-full length
# Protocol: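 Universal 'all 10-mer' protein binding microarrays (Agilent AMADID 015681) probed with GST-tagged S. cerevisiae TFs (full-length or DBD) made by in vitro transcription/translation (PURExpress), about 100-200 nM. Bound TF was detected with fluorescent anti-GST. Each ungapped 8-mer (which stands for itself and its reverse complement) is scored by the PBM enrichment score (E-score), a modified Wilcoxon-Mann-Whitney statistic from -0.5 to +0.5, computed with the Universal PBM Analysis Suite. Scale: above 0.35 generally sequence-specific binding.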
row,Sequence,PBM E-score
1,AAAGGTTG,0.336
2,CAGTACTA,0.164
3,GGTGTCAC,0.0261
4,AGTAACTA,0.219
5,ATGTCGCG,0.0309
6,ACTACCAT,0.269
7,AAACTTAT,0.19
8,GCCCTGTA,-0.0104
9,CCTGGTGA,0.0199
10,GCCACCTA,-0.103
11,CTAGCAAC,-0.0149
12,TACCTAGA,0.163
13,ACAACCTA,0.232
14,CAGGTTAC,0.424
15,GAGTAACC,0.399
16,CCAGGTAA,0.041
17,CGTTATTA,0.114
18,GGGTTGGA,0.16
19,AGTTTGCA,-0.0409
20,TATTAGGA,0.0916
21,AGAGAAAC,-0.0339
22,AAATCTTG,0.0159
23,CCCAACCA,0.123
24,CCCTTGAA,0.102
25,CTCGATCC,-0.0316

row,Sequence,PBM E-score
1,ATGTTAAA,0.0569
2,CCGGTGTC,0.0219
3,ATTAACTC,0.0519
4,CACCCCTA,0.0983
5,AACTAACT,0.00107
6,ACGTACCG,-0.111
7,GTAATCAA,0.146
8,ATTCTTGA,0.0771
9,CGTTGTGA,-0.151
10,AGTGTCGA,0.127
11,AAGGTACT,0.33
12,GATAGAGC,-0.0954
13,GAGGTAAC,0.365
14,CAGGGTGA,0.313
15,CGTACGAC,-0.126
16,CCACAAAA,0.237
17,CCACCCTC,0.358
18,GACCTTGA,0.34
19,CTGGGTAC,0.305
20,AGGGTCCA,0.214
21,AAGGGTGG,0.19
22,ATACCCTA,0.459
23,CAAAACCC,0.349
24,ACCCCACC,0.419
25,CGATAACC,0.46

row,Sequence,PBM E-score
1,ACGTTACG,0.0601
2,CTAGGGAA,-0.037
3,CATAACGG,-0.0515
4,AAACCCCA,0.261
5,ACCTTGAT,0.325
6,CAATGTTC,-0.213
7,CGTAACAA,0.201
8,ACACTGAA,0.111
9,CACCTTAC,0.148
10,ATCCTAAG,-0.00974
11,TCGTTACA,-0.024
12,TAGTTAAA,0.234
13,CCCTGCCA,-0.00313
14,ATCAGTTC,-0.0391
15,CGCAACTA,0.162
16,CCATCAAA,0.0846
17,AGCGCACT,-0.293
18,AAGGGTAA,0.393
19,AGGGGGTA,0.0442
20,ATAACCTG,0.412
21,ACCCTTTA,0.415
22,CATTGGAG,-0.0511
23,ACCCCATA,0.373
24,CCGGAGGA,-0.228
25,CGTTATAC,-0.00572

row,Sequence,PBM E-score
1,GAAGGTTA,0.437
2,ATGTTATA,-0.0204
3,TATGGGGA,0.145
4,AAGGGTCC,0.274
5,TACTTGCA,0.0221
6,GTGACCAC,0.344
7,ACACTCGT,-0.0522
8,CCAGGGTC,0.19
9,ACTGCTAT,-0.0537
10,AATAACAT,0.0801
11,GACGGTTA,0.305
12,CGTTAGAG,-0.109
13,ATTATATA,0.207
14,AAGGGTAG,0.375
15,TAAGTTCA,0.0427
16,GTAGGGTA,0.429
17,TCTGAGAA,-0.0814
18,GGTTGTAA,0.278
19,CCACAAAC,0.147
20,TAGATATA,0.172
21,AGTTACCA,0.263
22,ATAGCAGG,0.0205
23,ATACTCTC,-0.15
24,AATCAGCA,-0.0933
25,AACGGGTA,0.375

row,Sequence,PBM E-score
1,CCGCCCAC,0.0267
2,AGGTAACC,0.441
3,ATAAGGTC,0.184
4,CATACCCA,0.221
5,AGGTTACT,0.457
6,GAGTAAGC,-0.221
7,GGGTTATA,0.474
8,AAAACCAC,0.197
9,ACCCACCC,0.373
10,GAGAGCAC,-0.00012
11,GTTAACTA,0.263
12,ACCACCGA,0.172
13,GCACTGAA,-0.136
14,ATGAGCGC,-0.0149
15,CAGCCCAA,-0.0128
16,CTACTGTA,-0.0171
17,ATTATACG,0.0915
18,CTCCCTGC,-0.212
19,AGCCTAAG,-0.216
20,ACAGAACC,0.0979
21,GGCATGTA,-0.0887
22,CCCTAGGG,0.41
23,GACCCACC,0.245
24,ACGTTATA,0.137
25,ACCTCAAA,0.326

row,Sequence,PBM E-score
1,CACAACCA,0.343
2,CGTTACCA,0.31
3,CGCGGCAG,-0.049
4,CCAGGGCG,-0.178
5,CTCCATGC,-0.229
6,AATGGTTA,0.413
7,AAAGTAGT,0.0501
8,GAAACCAC,0.116
9,AGCGACCG,-0.13
10,AACCCCCT,-0.187
11,GAGGTAGC,0.0662
12,AGGACATG,-0.0235
13,ATCAACAT,0.00735
14,ATTGCGAA,-0.0714
15,CAATAACG,0.138
16,AGCCTTTA,0.132
17,CCGTAACA,0.0988
18,ATACCCGA,0.224
19,CACCCACC,0.194
20,CCAGAGTC,0.0266
21,CTGATTCA,-0.158
22,ATAGCGAT,0.0306
23,GCAACCTA,0.106
24,CCGTCCCA,-0.0821
25,AACCACAA,0.34

row,Sequence,PBM E-score
1,AAAAAGGA,0.15
2,CGGTAACG,0.0507
3,AACCGCGT,0.227
4,CGATCTGA,-0.0395
5,AACCCCTA,0.389
6,CCGGCGCC,-0.114
7,ATCGTGCG,0.158
8,AATCCCGA,0.0192
9,CTACCCCC,-0.295
10,GAGGTTGA,-0.00385
11,CGTAGCGA,-0.251
12,CTGCGCAG,-0.325
13,GAGCAACC,0.0661
14,CACCCGCA,-0.0495
15,CCCCTCGC,0.0553
16,CGGGGTTA,0.474
17,ATCCAACG,-0.139
18,CCGTAACC,0.471
19,CGGGTTAC,0.439
20,TACCGGTA,0.355
21,AACAGCAA,-0.0172
22,ATCAGGGC,-0.249
